Screen size: about 5,500 compounds; about 2,000 (36%) were called active. Roughly 18% stayed inconclusive and do not appear here. Rule as the data show it: active = normalized growth mostly below about 0.91 (no sharp cut-off); inconclusive = no clear call, values can overlap the other calls; inactive = mostly above about 0.92. This is one part of the list.
Assay: chemical genetic growth profiling, strain panel (AID 1159580);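 also: tested at 20 µM; growth read once vehicle control cultures reached saturation at 30 °C; 1 = growth at the plate median or of vehicle wells; lower values mean less growth of the strain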
Conditions: S. cerevisiae deletion strains, growth OD
[1] = locus YAL021C, strain ccr4, hits give low values
[2] = locus YAL026C, strain drs2, hits give low values
[3] = locus YAL030W, strain snc1, hits give low values
[4] = locus YBL061C, strain skt5, hits give low values
[5] = locus YBR009C, strain hhf1, hits give low values
[6] = locus YBR023C, strain chs3, hits give low values
[7] = locus YBR171W, strain sec66, hits give low values
[8] = locus YBR231C, strain swc5, hits give low values
[9] = locus YBR279W, strain paf1, hits give low values
[10] = locus YCL011C, strain gbp2, hits give low values
[11] = locus YCL016C, strain dcc1, hits give low values
[12] = locus YCL061C, strain MRC1, hits give low values
[13] = locus YCL069W, strain vba3, hits give low values
[14] = locus YCR088W, strain abp1, hits give low values
[15] = locus YDL005C, strain med2, hits give low values
[16] = locus YDL040C, strain nat1, hits give low values
[17] = locus YDR001C, strain nth1, hits give low values
[18] = locus YDR069C, strain doa4, hits give low values
[19] = locus YDR137W, strain rgp1, hits give low values
[20] = locus YDR159W, strain sac3, hits give low values
[21] = locus YDR297W, strain sur2, hits give low values
[22] = locus YDR334W, strain swr1, hits give low values
[23] = locus YDR335W, strain msn5, hits give low values
[24] = locus YDR392W, strain spt3, hits give low values
[25] = locus YEL003W, strain gim4, hits give low values
[26] = locus YEL037C, strain rad23, hits give low values
[27] = locus YEL061C, strain CIN8 (second series), hits give low values
[28] = locus YER015W, strain faa2, hits give low values
[29] = locus YER016W, strain bim1, hits give low values
[30] = locus YER111C, strain swi4, hits give low values
[31] = locus YER155C, strain BEM2 (second series), hits give low values
[32] = locus YFR010W, strain ubp6, hits give low values
[33] = locus YGL167C, strain pmr1, hits give low values
[34] = locus YGL173C, strain kem1, hits give low values
[35] = locus YGL227W, strain vid30, hits give low values
[36] = locus YGL240W, strain doc1, hits give low values
[37] = locus YGL253W, strain hxk2, hits give low values
[38] = locus YHR013C, strain ard1, hits give low values
[39] = locus YHR027C, strain rpn1, hits give low values
[40] = locus YHR142W, strain chs7, hits give low values
[41] = locus YJL092W, strain hpr5, hits give low values
[42] = locus YJL095W, strain BCK1 (second series), hits give low values
[43] = locus YJL115W, strain asf1, hits give low values
[44] = locus YJL129C, strain trk1, hits give low values
[45] = locus YJL154C, strain vps35, hits give low values
[46] = locus YJL164C, strain tpk1, hits give low values
[47] = locus YJL166W, strain qcr8, hits give low values
[48] = locus YKL160W, strain elf1, hits give low values
[49] = locus YKR026C, strain gcn3, hits give low values
[50] = locus YKR091W, strain srl3, hits give low values
[51] = locus YLL001W, strain dnm1, hits give low values
[52] = locus YLL026W, hits give low values
[53] = locus YLL041C, strain sdh2, hits give low values
[54] = locus YLR027C, strain aat2, hits give low values
[55] = locus YLR221C, strain rsa3, hits give low values
[56] = locus YLR258W, strain gsy2, hits give low values
[57] = locus YLR262C, strain YPT6 (second series), hits give low values
[58] = locus YLR320W, strain mms22, hits give low values
[59] = locus YLR342W, strain FKS1, hits give low values
[60] = locus YLR357W, strain rsc2, hits give low values
[61] = locus YLR370C, strain arc18, hits give low values
[62] = locus YLR384C, strain iki3, hits give low values
[63] = locus YML120C, strain ndi1, hits give low values
[64] = locus YMR058W, strain fet3, hits give low values
[65] = locus YMR125W, strain sto1, hits give low values
[66] = locus YMR129W, hits give low values
[67] = locus YMR205C, strain PFK2, hits give low values
[68] = locus YMR231W, strain pep5, hits give low values
[69] = locus YNL071W, strain lat1, hits give low values
[70] = locus YNL209W, strain ssb2, hits give low values
[71] = locus YNL248C, strain rpa49, hits give low values
[72] = locus YNL322C, strain KRE1 (second series), hits give low values
[73] = locus YNR049C, strain mso1, hits give low values
[74] = locus YOR001W, strain rrp6, hits give low values
[75] = locus YOR070C, strain gyp1, hits give low values
[76] = locus YOR080W, strain dia2, hits give low values
[77] = locus YOR083W, strain WHI5, hits give low values
[78] = locus YOR106W, strain vam3, hits give low values
[79] = locus YOR265W, strain rbl2, hits give low values
[80] = locus YOR270C, strain vph1, hits give low values
[81] = locus YOR290C, strain snf2, hits give low values
[82] = locus YPL051W, strain arl3, hits give low values
[83] = locus YPL078C, strain atp4, hits give low values
[84] = locus YPL106C, strain sse1, hits give low values
[85] = locus YPL240C, strain hsp82, hits give low values

Measured: normalized growth

CCCCCCCC/C=C/CCCCCCCCOP(=O)([O-])OCC[N+](C)(C)C
active: [1] 0.0587 | [2] 0.0561 | [3] 0.053 | [4] 0.0558 | [5] 0.0546 | [6] 0.0583 | [7] 0.0745 | [8] 0.0586 | [9] 0.0563 | [10] 0.0519 | [11] 0.0586 | [12] 0.0589 | [13] 0.0556 | [14] 0.0562 | [15] 0.0694 | [16] 0.0556 | [17] 0.0555 | [18] 0.0593 | [19] 0.105 | [20] 0.0716 | locus YDR195W, strain ref2 0.0966 | [21] 0.0533 | [22] 0.0581 | [23] 0.0561 | [24] 0.0625 | [25] 0.0513 | [26] 0.0533 | [27] 0.0564 | [28] 0.0609 | [29] 0.0567 | [30] 0.0743 | [31] 0.0793 | [32] 0.0589 | [33] 0.0691 | [34] 0.0671 | [35] 0.0578 | [36] 0.0658 | [37] 0.0494 | [38] 0.0918 | [39] 0.0597 | [40] 0.0608 | [41] 0.0556 | [42] 0.0534 | [43] 0.0664 | [44] 0.0759 | [45] 0.0613 | [46] 0.0536 | [47] 0.0552 | locus YJL187C, strain SWE1, hits give low values 0.055 | [48] 0.0575 | [49] 0.0565 | [50] 0.0556 | [51] 0.0557 | [52] 0.0528 | [53] 0.0534 | [54] 0.0482 | [55] 0.0536 | [56] 0.0544 | [57] 0.0801 | [58] 0.066 | [59] 0.0588 | [60] 0.106 | [61] 0.056 | [62] 0.0574 | [63] 0.0534 | [64] 0.0555 | [65] 0.062 | [66] 0.0548 | [67] 0.0726 | [68] 0.065 | [69] 0.0563 | [70] 0.0577 | [71] 0.0552 | [72] 0.0595 | [73] 0.0525 | [74] 0.0584 | [75] 0.0589 | [76] 0.0596 | [77] 0.0554 | [78] 0.0591 | [79] 0.0537 | [80] 0.072 | [81] 0.0546 | [82] 0.0574 | [83] 0.058 | [84] 0.0823 | [85] 0.054

CCCCCCCCCCCCCCCCOP(=O)([O-])OCC[N+](C)(C)C
inactive: locus YHR030C, strain SLT2, hits give low values 0.971 | locus YHR079C, strain IRE1, hits give low values 0.967 | locus YJL095W, strain BCK1, hits give low values 0.985 | locus YJR066W, strain TOR1, hits give low values 0.915 | locus YLR113W, strain HOG1, hits give low values 1.07 | locus YNL183C, strain NPR1, hits give low values 0.912 | locus YOR231W, strain MKK1, hits give low values 0.953 | locus YPL256C, strain CLN2, hits give low values 1.01
active: [1] 0.0619 | [2] 0.0625 | [3] 0.0575 | [4] 0.0614 | [5] 0.0673 | [6] 0.0636 | [7] 0.0767 | [8] 0.0637 | [9] 0.0644 | [10] 0.0569 | [11] 0.0649 | [12] 0.0638 | [13] 0.0585 | [14] 0.0589 | [15] 0.0739 | [16] 0.062 | [17] 0.0559 | [18] 0.0612 | [19] 0.105 | [20] 0.0874 | locus YDR195W, strain ref2 0.133 | [21] 0.0626 | [22] 0.0607 | [23] 0.0579 | [24] 0.0822 | [25] 0.0548 | [26] 0.0549 | [27] 0.0587 | [28] 0.0638 | [29] 0.0622 | [30] 0.0695 | [31] 0.0842 | [32] 0.0648 | [33] 0.0766 | [34] 0.082 | [35] 0.0637 | [36] 0.0747 | [37] 0.0509 | [38] 0.14 | [39] 0.0701 | [40] 0.0698 | [41] 0.0564 | [42] 0.0584 | [43] 0.0702 | [44] 0.0808 | [45] 0.0578 | [46] 0.0591 | [47] 0.061 | [48] 0.0625 | [49] 0.0625 | [50] 0.072 | [51] 0.0583 | [52] 0.0591 | [53] 0.058 | [54] 0.0551 | [55] 0.0588 | [56] 0.0598 | [57] 0.0755 | [58] 0.0754 | [59] 0.0648 | [60] 0.121 | [61] 0.062 | [62] 0.0585 | [63] 0.0597 | [64] 0.0574 | [65] 0.075 | [66] 0.0586 | [67] 0.0871 | [68] 0.173 | [69] 0.0608 | [70] 0.0625 | [71] 0.0698 | [72] 0.0641 | [73] 0.0585 | [74] 0.0712 | [75] 0.0615 | [76] 0.0657 | [77] 0.0753 | [78] 0.0675 | [79] 0.0614 | [80] 0.093 | [81] 0.069 | [82] 0.0646 | [83] 0.0596 | [84] 0.0983 | [85] 0.0574

CCCCCCCCCCCCCCCCCCOC[C@H](COP(=O)([O-])OCC[N+](C)(C)C)OC
inactive: locus YAL013W, strain DEP1, hits give low values 1 | locus YAL040C, strain CLN3, hits give low values 1.04 | locus YCL061C, strain MRC1 (second series), hits give low values 1.02 | locus YDR363W, strain ESC2, hits give low values 0.992 | locus YER002W, strain NOP16, hits give low values 1.04 | locus YMR263W, strain SAP30, hits give low values 0.998 | locus YMR307W, strain GAS1, hits give low values 1 | locus YNL153C, strain GIM3, hits give low values 0.997 | locus YNL175C, strain NOP13, hits give low values 1.05 | locus YNL197C, strain WHI3, hits give low values 1.01 | locus YNL224C, strain SQS1, hits give low values 1.04 | locus YNL322C, strain KRE1, hits give low values 0.988 | locus YOR083W, strain WHI5 (second series), hits give low values 1.02

From PubChem BioAssay AID1159580 (chemical genetic matrix, 2015)
